Source: PubChem BioAssay (NCATS)
Records with an inconclusive call do not appear. Where a call stands in place of a potency, no number is given. The source made the active and inactive calls. Calls follow the shape of the dose curve; as a rule, active = well fitted curve in the direction sought with a large enough effect; inconclusive = small, poorly fitted or top-dose-only effect, or another doubt; inactive = no such curve, though single readings can be large; an effect the other way counts as inactive or inconclusive.

Columns and labels:
[1] = target: Cellular tumor antigen p53 (Homo sapiens) (UniProt P04637); assay: Primary qHTS for small molecule compounds that upregulate eGFP-tagged delta133p53alpha (in N-terminal) cells. (AID 2060322); details: NCI-H358 eGFP-delta133p53alpha fluorescence, 24 h; activation: active compounds read high; also: nearly all actives have a fitted effect of over 75% in size; also: potency is read from the fitted curve at half-maximal effect;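 as to activation: cells pre-induced with doxycycline then dosed without doxycycline; series mostly up to about 56 µM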
Summary of the method: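 NCI-H358 cells pre-induced 24 h with 10 ng/ml doxycycline for eGFP-delta133p53alpha, plated dox-free and exposed 24 h at 37C to titrated compounds. Fixed, Hoechst-stained; gated GFP peak intensity by laser scanning cytometry, normalized to DMSO (0%) and 57.5 uM 5-azacytidine (100%).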

[2] = target: Aldehyde dehydrogenase, mitochondrial (Homo sapiens) (UniProt P05091); assay: qHTS for Inhibitors of the Aldehyde Dehydrogenase Family (ALDH2) Primary screen (AID 2061308); also: nearly all actives have a fitted effect of over 55% in size
[3] = target: Retinaldehyde dehydrogenase 3 (Homo sapiens) (UniProt P47895); assay: qHTS for Inhibitors of the Aldehyde Dehydrogenase Family (ALDH1A3) Primary screen (AID 2061315)

Cellular tumor antigen p53 (Homo sapiens), sequence (P04637 whole entry, looked up): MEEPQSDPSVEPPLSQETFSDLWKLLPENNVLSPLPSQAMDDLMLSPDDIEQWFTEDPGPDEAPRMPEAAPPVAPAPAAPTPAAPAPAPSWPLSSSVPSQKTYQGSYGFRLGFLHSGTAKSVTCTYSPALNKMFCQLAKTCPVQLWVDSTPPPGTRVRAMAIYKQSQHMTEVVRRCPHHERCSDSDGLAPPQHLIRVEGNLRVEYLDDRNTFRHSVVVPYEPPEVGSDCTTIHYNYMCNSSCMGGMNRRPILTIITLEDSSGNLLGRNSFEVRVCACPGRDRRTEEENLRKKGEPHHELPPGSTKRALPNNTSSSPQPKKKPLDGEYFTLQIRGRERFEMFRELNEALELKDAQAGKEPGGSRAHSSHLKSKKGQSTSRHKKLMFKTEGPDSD

For C=C1C(=O)O[C@@H]2[C@H]1CC[C@H](C)C(CCC(=O)O)C2(C)O (some centres not stated), the Potency [1] was 23.9 µM (active), the Potency [2] was “inactive” and the Potency [3] was “inactive”.
CC(C)C1CCC(CO)=CC1/C=C(\CO)C(=O)OCC1(O)CCC(C(C)C)C2C=C(C(=O)O)COC(=O)C21 (configuration not stated) was tested, and the activation [1] was 9.16% (inactive), the Potency [2] was “inactive” and the Potency [3] was “inactive”.
For COc1ccc(C2=CC(=O)OC2Cc2ccc(O)cc2)c(O)c1 (configuration not stated), the activation [1] was -20.6% (inactive), the Potency [2] was “inactive” and the Potency [3] was “inactive”.
Cc1occc(=O)c1O[C@@H]1O[C@H](CO)[C@@H](O)[C@H](O)[C@H]1O was tested, and the activation [1] was 11.6% (inactive), the Potency [2] was “inactive” and the Potency [3] was “inactive”.
For C=C1[C@@H]2CC[C@@]3(C)[C@H](c4ccoc4)OC(=O)C[C@]13O[C@H]1CC(=O)C(C)(C)[C@H](CC(=O)OC)[C@]12C, the activation [1] was -26.7% (inactive), the Potency [2] was “inactive” and the Potency [3] was “inactive”.
In the case of CN(C)CC#CCCC(=O)C(O)(c1ccccc1)C1CCC1 (configuration not stated), the activation [1] is reported as 8.33% (inactive), the Potency [2] is reported as “inactive” and the Potency [3] is reported as “inactive”.
With CCC(C)/C=C(C)/C=C/c1cc2c(cn1)C(=O)C(C)(OC(C)=O)C(O)=C2Cl (configuration not stated) the activation [1] was -6.11% (inactive), the Potency [2] was “inactive” and the Potency [3] was “inactive”.
CC(C)/C=C1/NC(=O)C(C(C)C)n2c1nc1c(O)cccc1c2=O (configuration not stated) was tested, and the activation [1] was -14.5% (inactive), the Potency [2] was “inactive” and the Potency [3] was “inactive”.
Cc1ccc(C(C)C)c(O[C@@H]2O[C@H](CO)[C@@H](O)[C@H](O)[C@H]2O)c1 was tested, and the activation [1] was -1.53% (inactive), the Potency [2] was “inactive” and the Potency [3] was “inactive”.
For CC1=CC(=O)CC(C)(C)[C@H]1/C=C/C(CO)O[C@@H]1O[C@H](CO)[C@@H](O)[C@H](O)[C@H]1O (some centres not stated), the activation [1] was 9.16% (inactive), the Potency [2] was “inactive” and the Potency [3] was “inactive”.
With CC(NC(=O)c1ccccc1N)C(=O)O (configuration not stated) the activation [1] was -20.6% (inactive), the Potency [2] was “inactive” and the Potency [3] was “inactive”.
With O=C(CCc1ccccc1)N1CCC(O)(Cn2cnc3cc(Cl)ccc3c2=O)CC1 the activation [1] was -13.7% (inactive), the Potency [2] was “inactive” and the Potency [3] was “inactive”.
In the case of CC(C(=O)O)c1ccc(/C=C2\CCCCC2=O)cc1 (configuration not stated), the activation [1] is reported as -13.4% (inactive), the Potency [2] is reported as “inactive” and the Potency [3] is reported as “inactive”.
C[C@@H]1CC[C@]2(C(=O)O)CC[C@]3(C)C(=CCC4[C@@]5(C)C[C@@H](O)[C@H](O)[C@@](C)(CO)C5CC[C@]43C)C2[C@]1(C)O (some centres not stated) was tested, and the activation [1] was 29.5% (inactive), the Potency [2] was “inactive” and the Potency [3] was “inactive”.
CCC(C)C(=O)O[C@H]1[C@H](O)[C@@]2(COC(C)=O)C(CC1(C)C)C1=CCC3[C@@]4(C)CC[C@H](O[C@@H]5O[C@H](C(=O)O)[C@@H](O)[C@H](O)[C@H]5O)[C@@](C)(CO)C4CC[C@@]3(C)[C@]1(C)C[C@@H]2O (some centres not stated) was tested, and the activation [1] was -0.893% (inactive), the Potency [2] was “inactive” and the Potency [3] was “inactive”.
For COc1ccccc1CC(C(=O)O)N(C)C(=O)c1ccccc1 (configuration not stated), the activation [1] was -8.04% (inactive), the Potency [2] was “inactive” and the Potency [3] was “inactive”.
For CC(=O)O[C@H]1[C@H](C)[C@@H](O)[C@H]2[C@@H]1C=C(C(=O)O)[C@H]1C[C@@H]3[C@H]([C@H]21)[C@H]1C(=O)O[C@@H]2CC[C@@]3(C)O[C@]1(O)[C@@H]2C, the activation [1] was -11.5% (inactive), the Potency [2] was “inactive” and the Potency [3] was “inactive”.
CC[C@H]1OC(=O)[C@H](C)[C@@H](OC2C[C@@](C)(OC)[C@@H](O)[C@H](C)O2)[C@H](C)[C@@H](OC2O[C@H](C)C[C@H](NC)[C@H]2O)[C@](C)(O)C[C@@H](C)CN(C)[C@H](C)[C@@H](O)[C@]1(C)O (some centres not stated) was tested, and the activation [1] was 4.33% (inactive), the Potency [2] was “inactive” and the Potency [3] was “inactive”.
For COc1cc(C)c(C(=O)OC2C(C)OC(OC3CCC(C)C4C3C=C(C)C3/C(C)=C\CC/C(C)=C/C5(C)C=C(C(=O)O)C(C)CC56OC(=O)/C(=C(\O)C34C)C6=O)C(O)C2O)c(OC)c1 (configuration not stated), the activation [1] was 10.7% (inactive), the Potency [2] was “inactive” and the Potency [3] was “inactive”.
In the case of COc1cccc2c1CCC[C@H]2CN(C)CCc1ccc2ccoc2c1, the activation [1] is reported as -3.57% (inactive), the Potency [2] is reported as “inactive” and the Potency [3] is reported as “inactive”.
In the case of COc1cc(C(C)=O)ccc1O[C@@H]1O[C@H](CO[C@@H]2OC[C@@H](O)[C@H](O)[C@H]2O)[C@@H](O)[C@H](O)[C@H]1O, the activation [1] is reported as 9.16% (inactive), the Potency [2] is reported as “inactive” and the Potency [3] is reported as “inactive”.
In the case of C/C=C/[C@@H]1C=C[C@@H]2C[C@H](C)CC[C@H]2[C@]1(C)/C(O)=C1/C(=O)[C@@H](CO)N(C)C1=O, the activation [1] is reported as 6.87% (inactive), the Potency [2] is reported as “inactive” and the Potency [3] is reported as “inactive”.
For CC(O)C(C)n1ncn(-c2ccc(N3CCN(c4ccc(OCC5COC(Cn6cncn6)(c6ccc(Cl)cc6Cl)O5)cc4)CC3)cc2)c1=O (configuration not stated), the activation [1] was -5.67% (inactive), the Potency [2] was “inactive” and the Potency [3] was “inactive”.
With CC1(C)SC2C(NC(=O)[C@H](NC(=O)N3CCNC3=O)c3ccccc3)C(=O)N2C1C(=O)O (some centres not stated) the activation [1] was 17% (inactive), the Potency [2] was “inactive” and the Potency [3] was “inactive”.
